Test results: PubChem BioAssay (Tox21)
Results filed as inconclusive are left out. Values without a mark were called inactive. The call rests on the fitted dose curve; in most records, active means well fitted cell-killing curve with a large enough effect in the repeat runs; inconclusive means weak or mixed curves; inactive means flat fitted curve, though single readings scatter.

Assay: qHTS RealTime-Glo MT Cell Viability Assay in HepG2 cells - 16 hour (AID 1224885); further: nearly all actives have a fitted effect of over 50% in size
Details: RealTime-Glo luminescence; series mostly up to 76.8 µM; activity change, negative = cytotoxic: at the top concentration
Source text: U.S. Tox21 Program National Center for Advancing Translational Sciences [NCATS] NIH Chemical Genomics Center [NCGC] U.S. Environmental Protection Agency [EPA] National Institutes of Environmental Health Sciences [NIEHS] National Toxicology Program [NTP] U.S. Food and Drug Administration [FDA] Tox21 Assay Overview: Measure of cell viability is critical in the cell-base assay. Analysis of cell viability is necessary for the characterization of cell responses to cytotoxic drugs and environmental stress. A RealTime-Glo MT Cell Viability Assay to monitor cell viability in real time of continues cell culture during 40 hours of compound treatment was used to screen Tox21 10K library compounds in HepG2 cells. The RealTime-Glo MT Cell Viability Assay is a nonlytic, homogeneous, bioluminescent method to measure cell viability in real time using a simple, plate-based method. The assay involves adding NanoLuc luciferase and a cell-permeant prosubstrate to cells in culture. Viable cells reduce the proprietary prosubstrate to generate a substrate for NanoLuc luciferase. This substrate diffuses from cells into the surrounding culture medium, where it is rapidly used by the NanoLuc Enzyme to produce a luminescent signal. The signal correlates with the number of viable cells, making the assay well suited for cytotoxicity studies.
Tox21 Assay Protocol Summary: The mixture of HepG2 cell suspension and reagents were dispensed at 600cells/6 ul/well in 1536-well tissue culture treated black solid bottom plates using a Multidrop dispenser. After the assay plates were incubated at a 37 C/5% CO2 incubator for 5 hours, 23 nL of compounds dissolved in DMSO, positive and negative controls was transferred to the assay plate by a pintool work station. The plates were incubated at 37 C for 40 hours. The luminescence intensity were measured at 0h, 8h, 16h, 24h, 32h and 40h time points using ViewLux plate reader during compound treatment.
On the % scale 0 is the no-effect control and ±100 the full control effect.

Row | Structure (SMILES) | activity change, negative = cytotoxic
1 | CC(CN)CCCN (stereo not given) | 0.338%
2 | O=C(CC(=O)c1ccccc1)c1ccccc1 | -19.5%
3 | CCN1CCC[C@H]1CNC(=O)c1c(OC)ccc(Br)c1OC | 1.12% [at 35.3 µM]
4 | COC(Cc1ccccc1)OC | 1.05%
5 | CC(=O)N(O)CCCCCNC(=O)CCC(=O)N(O)CCCCCNC(=O)CCC(=O)N(O)CCCCCN | 3.27% [at 35.3 µM]
6 | COCCCCCCCCOCCC[Si](C)(O[Si](C)(C)C)O[Si](C)(C)C | -14.7%
7 | O=C1c2cccc(O)c2C(=O)c2c(O)cc(CO)cc21 | -2.72%
8 | Cc1ccccn1 | 0.792%
9 | Cc1ccc(C(N)=O)cc1N | 1.12%
10 | CCCCc1cc2ccccc2c(OCCN(C)C)n1 | -21.1% [at 35.3 µM]
11 | Nc1ccc(C(=O)N2CC3CC(CN(Cc4ccccc4)C3)C2)cc1 | -0.62% [at 35.3 µM]
12 | CC(=O)O[C@@H]1C(=O)O[C@@H]2[C@H]1OC(=O)[C@@H]2OC(C)=O | 1.04% [at 35.3 µM]
13 | CC(=O)/C=C/C1C(C)=CCCC1(C)C (stereo not given) | -2.87%
14 | O=C(O)[C@@H]1[C@H]2C[C@H]3c4[nH]c5ccccc5c4CCN3C[C@@H]2CC[C@@H]1O | 5.17% [at 35.3 µM]
15 | CN1CCC[C@@H]1c1cccnc1 | 0.582% [at 35.3 µM]
16 | Oc1ccc(Cc2ccccc2)cc1 | -6.22%
17 | CC(C)(C)c1cc(O)c(C(C)(C)C)cc1O | -22.4%
18 | CC(=O)[C@@]1(O)CC[C@H]2[C@@H]3C[C@H](C)C4=CC(=O)CC[C@]4(C)[C@H]3CC[C@@]21C | -6.9% [at 35.3 µM]
19 | Cc1cccc(Oc2ccccc2)c1 | -17.9%
20 | CC(=O)O[C@H]1C[C@@H]2CC[C@@H]3[C@H](CC[C@@]4(C)[C@H]3C[C@H]([N+]3(C)CCCCC3)[C@@H]4OC(C)=O)[C@@]2(C)C[C@@H]1N1CCCCC1 | 0.449% [at 35.3 µM]

Row | Structure (SMILES) | activity change, negative = cytotoxic
21 | C=Cc1c(C)c2cc3[nH]c(cc4nc(cc5nc(cc1[nH]2)C(C)=C5CCC(=O)O)C(CCC(=O)O)=C4C)c(C)c3C=C | -8.44% [at 35.3 µM]
22 | CC(=O)N(CC(=O)N(C)C)c1ccccc1 | 1.36% [at 35.3 µM]
23 | Oc1ccc2c(c1)OCO2 | -0.287%
24 | Oc1ccc(Sc2ccc(O)cc2)cc1 | -4.74%
25 | Cc1ccc(O)c([C@H](CCN(C(C)C)C(C)C)c2ccccc2)c1 | -12.6% [at 35.3 µM]
26 | CC(C)NCC(O)c1cc(O)cc(O)c1 (stereo not given) | -1.02% [at 35.3 µM]
27 | CC[C@@H]1C[C@H](N(Cc2cc(C(F)(F)F)cc(C(F)(F)F)c2)C(C)=O)c2cc(C(F)(F)F)ccc2N1C(=O)OC(C)C | -11.3%
28 | CC(C)c1ccccc1C(C)C | 1.89%
29 | O=C(NN1CCCC1)NS(=O)(=O)c1ccc(Cl)cc1 | 0.926% [at 35.3 µM]
30 | O=c1[nH]cnc2ccccc12 | -0.589%
31 | CC(C(=O)O)c1ccc(C(=O)c2ccccc2)s1 (stereo not given) | 4.35% [at 35.3 µM]
32 | CC[C@]12CCCN3CCc4c(n(c5ccccc45)C(=O)C1)[C@@H]32 | -16.9% [at 35.3 µM]
33 | CN1CCC(OC(c2ccccc2)c2ccccc2)CC1 | -1.47% [at 35.3 µM]
34 | Cc1cccc(OCCOc2cccc(C)c2)c1 | -0.519%
35 | CCC(=O)OC(C)(C)C1CC=C(C)CC1 (stereo not given) | 1.32%
36 | Cn1c(NCCN(CCO)CCCc2ccc([N+](=O)[O-])cc2)cc(=O)n(C)c1=O | -1.26% [at 35.3 µM]
37 | N=C(N=C(N)N)N1CCOCC1 | -4.11% [at 35.3 µM]
38 | CCCCC(CC)(CO)CO | -0.973%
39 | CC(=O)CC(=O)c1ccccc1 | 2.33%
40 | CCCCCc1ccc(N)cc1 | -8.04%
